According to PubChem BioAssay AID651626 (National Center for Advancing Translational Sciences (NCATS), 2012):
A number with no mark means an inactive call.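 Rule for the calls: active = inhibition of at least 60% at 114 µM in the USP2 gel assay; inconclusive = inhibition from 30% up to under 60% at 114 µM; inactive = inhibition under 30% at 114 µM.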

Biological target: Ubiquitin carboxyl-terminal hydrolase 2 (Homo sapiens) (UniProt O75604)
Assay: Inhibitors of USP1/UAF1: SAR in USP2 diubiquitin SDS-PAGE gel assay
Details: USP2 K63 diubiquitin cleavage, SDS-PAGE gel densitometry; series mostly up to 114 µM; inhibition: at the top concentration
Excerpt: Deubiquitinating enzymes (DUBs) are a class of enzymes that can cleave isopeptide bond formed between the C-terminal carboxylate of ubiquitin and a lysine side-chain amino group on the target protein. Among them, ubiquitin specific proteases (USPs) constitute the largest DUB family. Human USPs are emerging as promising targets for pharmacological intervention because of their connection to a number of human diseases, including prostate, colon and breast cancer (1, 2), pediatric acute lymphoblastic leukemia (3), and familial cylindromatosis (4). The advantage of inhibiting USPs lies in the potential specificity of therapeutic intervention that can lead to better efficacy and reduce nonspecific side effects. In a collaboration between the University of Delaware and the NIH Chemical Genomics Center, a high-throughput screen assay was developed to screen for USP1/UAF1 inhibitors (5). […]
The inhibition assay contains 20 nM USP2, 2 microM K63 linked diubiquitin, and inhibitors at varied concentrations (0.08 microM - 114 microM). […] The intensity of the individual diubiquitin and monoubiquitin band was quantified using Quantity One 4.3.1 (Biorad, Hercules, CA). The percentage of the conversion was determined and used to calculate the reaction rate. […]

Sequence of Ubiquitin carboxyl-terminal hydrolase 2 (Homo sapiens) (O75604 whole entry, looked up): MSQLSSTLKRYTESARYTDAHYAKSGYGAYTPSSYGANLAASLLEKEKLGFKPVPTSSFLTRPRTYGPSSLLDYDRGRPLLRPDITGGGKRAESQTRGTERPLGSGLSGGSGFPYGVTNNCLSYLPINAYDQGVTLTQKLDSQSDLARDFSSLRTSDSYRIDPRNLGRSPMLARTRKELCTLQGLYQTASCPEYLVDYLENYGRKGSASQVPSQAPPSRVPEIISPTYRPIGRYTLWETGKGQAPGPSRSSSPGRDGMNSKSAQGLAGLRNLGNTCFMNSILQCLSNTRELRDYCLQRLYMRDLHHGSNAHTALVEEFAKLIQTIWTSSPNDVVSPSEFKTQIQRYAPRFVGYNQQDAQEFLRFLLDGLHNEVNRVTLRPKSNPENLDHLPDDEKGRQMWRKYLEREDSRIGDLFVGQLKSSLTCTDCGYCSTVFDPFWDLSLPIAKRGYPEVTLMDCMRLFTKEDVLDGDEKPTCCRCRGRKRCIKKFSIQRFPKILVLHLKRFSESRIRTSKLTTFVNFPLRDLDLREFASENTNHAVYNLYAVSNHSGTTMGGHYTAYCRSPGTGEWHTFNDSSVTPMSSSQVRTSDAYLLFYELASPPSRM

SMILES | inhibition [%]
Cc1cnc(-c2ccccc2C(C)C)nc1NCc1ccc(-n2ccnn2)cc1 | 8
